From PubChem BioAssay AID778 (Sanford-Burnham Center for Chemical Genomics, 2007) come the findings set out here.

Screen size: about 96,000 compounds; about 20,000 (21%) were called active. The list is a sample of the results. Values without a mark were called inactive.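 How the source made its calls: active means CYP2C19 inhibition above a set limit at 5 µM in the primary screen (cut at about 50% in these data); inactive means the rest.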

Cytochrome P450 2C19 (Homo sapiens), sequence (P33261 whole entry, looked up): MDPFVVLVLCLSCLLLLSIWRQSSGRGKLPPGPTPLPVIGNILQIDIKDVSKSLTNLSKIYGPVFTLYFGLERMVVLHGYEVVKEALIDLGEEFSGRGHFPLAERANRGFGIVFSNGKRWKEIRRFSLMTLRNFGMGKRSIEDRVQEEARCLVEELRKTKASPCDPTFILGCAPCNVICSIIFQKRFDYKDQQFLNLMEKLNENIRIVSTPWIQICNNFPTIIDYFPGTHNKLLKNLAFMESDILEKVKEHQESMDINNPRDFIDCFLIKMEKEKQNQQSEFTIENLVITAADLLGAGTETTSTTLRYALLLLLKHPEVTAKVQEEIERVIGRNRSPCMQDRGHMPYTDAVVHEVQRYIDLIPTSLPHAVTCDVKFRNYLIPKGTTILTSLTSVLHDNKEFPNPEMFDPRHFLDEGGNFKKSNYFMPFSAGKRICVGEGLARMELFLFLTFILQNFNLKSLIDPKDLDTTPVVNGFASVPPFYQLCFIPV

This assay has as its target Cytochrome P450 2C19 (Homo sapiens) (UniProt P33261). In words: blockers of cytochrome P450 2C19 activity – biochemical, luminescence, ADME assay, primary screen (AID 778).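 Further: plate controls were negative control wells for no effect and 2.5 mM tranylcypromine positive control for full effect.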 The conditions noted are these: CYP2C19 Supersomes, luciferin-H EGE luminescence, 30 min; at 5 µM; active compounds read high.
The inhibition is the change of the read-out against control, counted positive when it falls. As for `CS(=O)(=O)c1ccc2c(c1)SC1=NC(=O)/C(=C/c3ccco3)C(=N)N12`, the inhibition was 8.6%.
Turning to `O=C(CCNS(=O)(=O)c1ccccc1C(F)(F)F)NCc1ccc2c(c1)OCO2`, the inhibition is 84.6% (active).
On to `Cc1nc(CNS(=O)(=O)c2cccnc2)cs1`, for which the inhibition is 19.3%.
As to `CC(C)C(NC(=O)c1cccc(S(=O)(=O)N2CCOCC2)c1)C(=O)NCCc1ccccn1` (configuration not stated), the inhibition is -13.9%.
In the case of `CCOc1ccccc1/C=c1\sc2nc(-c3ccco3)nn2c1=O`, the inhibition is 15.4%.
Take `O=C(CCN1C(=O)COc2ccccc21)NCCCN1CCN(c2ccc(F)cc2)CC1`: the inhibition is -10.1%.
With `CCN(CC)C(=O)CCC(=O)Nc1ccc(C(=O)OC)cc1`, the inhibition was 33.7%.
As for `Cc1nn(C)cc1/C=N/NC(=O)c1sc2ccccc2c1Cl`, the figure is 37.3%; as for `CCOC(=O)CSc1nnc(NC(=O)c2cccc(S(=O)(=O)N3CCCC3)c2)s1`, 2.1%.
With `COc1ccc2[nH]c(=O)c(-c3noc(-c4ccc(F)cc4)n3)cc2c1`, the inhibition is -20.6%.
With `Cn1c(=O)c2cn(-c3cccc4ccccc34)cc2n(C)c1=O` the figure was 49.2%; with `N#Cc1c(NC(=O)CSc2nc3ccccc3c(=O)n2Cc2ccco2)sc2c1CCCC2`, -5.2%.
As for `O=C(NC1CCCCC1)C1c2ccccc2C(=O)N1Cc1ccco1` (configuration not stated), the figure is 12.4%; as for `CSc1ccc(/C=N\NC(=O)COc2ccc(Cl)cc2Br)cc1`, 76.4% (active); as for `CN(C)/C(CN1CCCCC1)=C1\N=C(c2ccccc2)OC1=O`, 63.8% (active).
With `COc1ccccc1-c1nc(C(F)(F)F)c(OC)o1` the figure was -4.3%; with `O=C(NCCc1ccc2c(c1)OCCO2)c1cc2ccccc2o1`, 41.2%; with `Cc1ccc(Cn2ccc(NC(=O)C3C4CCC(C4)C3C(=O)O)n2)cc1` (configuration not stated), 15%.
In the case of `CSc1nc(N)c(C#N)c(-c2ccccc2Cl)c1C#N`, the inhibition was -13.6%.
Consider `CCOC(=O)CN(C(=O)CN1CCOCC1)c1ccc(Br)cc1`, for which the inhibition is 64.6% (active).
As for `COc1ccc(-n2nnc3c(=O)n(CC(=O)N4CCC(Cc5ccccc5)CC4)cnc32)cc1`, the figure is 4.8%.
As for `NC(=O)c1ncc(C(F)(F)F)cc1Oc1ccc(F)cc1`, the figure is 31.9%; as for `CC(CO)N1CCS(=O)(=O)CC1` (configuration not stated), -1.3%.
For the compound `Cc1nnc(NC(=O)CCCOc2ccccc2)s1`, the inhibition was 24.7%.
Regarding `COC(=O)CSc1nnc(-c2cccnc2)o1`, the inhibition was 7.2%.
For the compound `c1ccc(COc2nsnc2N2CCOCC2)cc1`, the inhibition was 98.5% (active).
Consider `COc1ccc(C2C3=C(OC(C)=O)c4ccccc4C3=Nc3c2c(=O)n(C)c(=O)n3C)cc1` (configuration not stated), for which the inhibition is -6.9%.
